Activity calls are given as the source filed them.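 Rule for the calls: active = GFP response above 150% of the DMSO control; inconclusive = Under 70 cell events counted for a yeast strain; inactive = the rest.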
experiment: yeast TOR pathway CIT2-GFP reporter retest – flow cytometry, third cherry pick, single plex, confirmation (AID 504340);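 note: median GFP fluorescence over all cells with no mother versus daughter split; sample signal as a ratio to the plate DMSO mean so 100% equals DMSO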; details: S. cerevisiae CIT2-GFP strain, 3 h, at 10 µM, stronger effect = higher value

SMILES | GFP response vs DMSO
CNc1nc(N)c([N+](=O)[O-])c(Nc2cccc(Cl)c2)n1 | 480% (active)
Cc1ccc(Nc2cc(=O)[nH]c(=O)[nH]2)cc1Cl | 99.3% (inactive)
O=C(N/N=C/c1ccccc1O)c1cccc2ccccc12 | 92.8% (inactive)
Nc1cc(C(=O)O)c(N)c2c1C(=O)c1ccccc1C2=O | 94.5% (inactive)
Oc1ccc(F)c2cccnc12 | 101% (inactive)
COc1cccc2c(=O)c(C(=O)O)c[nH]c12 | 99.3% (inactive)
CSc1nc(Nc2ccc(Cl)cc2)c(C#N)c(=O)[nH]1 | 104% (inactive)
CCC(C)Nc1nc(N)c([N+](=O)[O-])c(Nc2cc(OC)ccc2OC)n1 (centres undefined) | 101% (inactive)
C[n+]1cccc2cccc([O-])c21 | 103% (inactive)
C/C(=N\NC(=O)c1cccc2ccccc12)c1cccnc1 | 91.2% (inactive)
CC(=O)Nn1cnc2c(c1=O)C1(CCCCC1)Cc1ccccc1-2 | 112% (inactive)
Cc1cc(C)c(NC(=O)CC(=O)c2ccccc2)c(Cl)c1 | 92.8% (inactive)
C/C(=N\NC(=O)c1ccccc1)c1ccccc1F | 104% (inactive)
CC1=CN2C(=N)/C(=C/c3ccco3)C(=O)N=C2S1 | 112% (inactive)
COc1ccc(OC)c2c(C)cc(C)nc12 | 99.3% (inactive)
O=C(Nc1ccccc1)ON=C1c2ccccc2-c2ccccc21 | 112% (inactive)
C/C(=C\C(=O)c1ccc(Cl)cc1)Nc1ccc(Br)cc1 | 104% (inactive)
NC(=O)COc1cccc2cccnc12 | 104% (inactive)
COc1ccccc1Nc1nc(NCCC(C)C)nc(N)c1[N+](=O)[O-] | 114% (inactive)
